Screening data (PubChem)
Compounds with a hit are over-represented: about 2.6% of the library has one in this group of screens.
TLR9-MyD88 inh: TLR9-MyD88 interaction inhibition; Q9NR96+Q99836; CHO BLA complementation TLR9-MyD88, CCF4 FRET ratio; inhibition, % at 4.98 µM; 340,000 compounds, 0.21% hits; AID 504734;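 active means inhibition above the mean over all tested compounds plus 3 SD, cut at about 21% in these data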;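 further: 0% = DMSO only wells and 100% = clavulanate BLA inhibitor control wells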
Exocytosis inh: blocks lytic granule exocytosis; inhibition, % at 10 µM; AID 651702; 360,000 compounds, 0.66% hits; TALL-104 LAMP-1 surface exposure, flow cytometry; cells stimulated with thapsigargin and PMA;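 active means inhibition above about 55%, limit read from the data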
PRMT1 inh: inhibitors of human PRMT1. recombinant PRMT1, activity-based probe fluorescence polarization. inhibition, % at 2.79 µM. 370,000 compounds, 1.3% hits;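 active means inhibition above about 21% made by adding two undisclosed values, limit read from the data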
ABHD5 PLIN5 PPI: inhibitors of human ABHD5-perilipin-5 interaction. Q00G26+Q8WTS1. Split G. princeps luciferase complementation, luminescence, 4 h. inhibition, % at 4 µM. 360,000 compounds, 0.78% hits;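 active means inhibition above the mean inhibition across every tested compound plus 3 SD, cut at about 22% in these data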;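 further: 0% = DMSO only wells and the 100% control is not disclosed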
TLR4 MyD88 comp: TLR4-MyD88 interaction inhibition in cells; O00206+Q99836; HeLa CL3-4 TLR4/MyD88 BLA complementation, FRET ratio; inhibition, % at 8.4 µM; 200,000 compounds, 0.18% hits; AID 861; in the data active means inhibition above about 25%;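 further: 0% = vehicle and 100% = reference inhibitor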
NOD2 RIPK2 PPI: inhibitors of human NOD2-RIPK2 interaction | inhibition, % at 4.98 µM | 360,000 compounds, 0.38% hits | AID 624267 | O43353 | CHO BLA complementation NOD2-RIPK2, CCF4 ratio; in the data active means inhibition above about 21%;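 further: 0% = vehicle only and 100% = reference blocker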
* = called active by the depositor.

What do the screens show for `O=C(Nc1ccc(F)cc1F)c1cc(-c2ccco2)nc2ccccc12`?
TLR9-MyD88 inh: -10; Exocytosis inh: 6; PRMT1 inh: 23*; ABHD5 PLIN5 PPI: -1; NOD2 RIPK2 PPI: -2

Results for NS(=O)(=O)c1cc(Br)c2c(c1)S(=O)(=O)NCN2 ?
TLR9-MyD88 inh: 10; Exocytosis inh: 2; PRMT1 inh: 0; ABHD5 PLIN5 PPI: 3; NOD2 RIPK2 PPI: -18

Results for Cc1ccccc1CN1CCN(CC(=O)NCc2ccccc2)CC1 ?
TLR9-MyD88 inh: 1; Exocytosis inh: 1; PRMT1 inh: -1; ABHD5 PLIN5 PPI: -1; NOD2 RIPK2 PPI: -5

What do the screens show for `O=C(O)CCC(C(=O)O)n1c(O)c(C2=c3ccccc3=NC2=O)sc1=S` (configuration not stated)?
TLR9-MyD88 inh: 11; Exocytosis inh: 0; PRMT1 inh: 23*; ABHD5 PLIN5 PPI: -11; TLR4 MyD88 comp: 14; NOD2 RIPK2 PPI: 5

How did CCN(CC)c1ccc(/C=N/NC(=O)c2ccc3nc[nH]c3c2)c(O)c1 do in these assays?
TLR9-MyD88 inh: -12; Exocytosis inh: 67*; ABHD5 PLIN5 PPI: -1; NOD2 RIPK2 PPI: -5

Results for COc1ccccc1-n1c(CCC(=O)O)ccc1-c1ccccc1 ?
TLR9-MyD88 inh: -9; Exocytosis inh: -3; PRMT1 inh: -4; ABHD5 PLIN5 PPI: 4; NOD2 RIPK2 PPI: -7

How did O=C1/C(=C/Nc2cccc([N+](=O)[O-])c2)CCc2ccccc21 do in these assays?
TLR9-MyD88 inh: -40; Exocytosis inh: 89*; PRMT1 inh: 20; ABHD5 PLIN5 PPI: -16; TLR4 MyD88 comp: 3; NOD2 RIPK2 PPI: 3

How did Cc1cc2ccccn2c1C(C[N+](=O)[O-])c1ccc(N(C)C)cc1 (configuration not stated) do in these assays?
TLR9-MyD88 inh: 4; Exocytosis inh: -2; PRMT1 inh: 4; ABHD5 PLIN5 PPI: 23*; TLR4 MyD88 comp: -15; NOD2 RIPK2 PPI: 6

Results for CN(C)S(=O)(=O)c1cccc(C(=O)N/N=C\c2ccc(-c3ccccn3)cc2)c1 ?
PRMT1 inh: 2

What do the screens show for `CC(C)c1cc(=O)oc2c3c4c(cc12)CCCN4CCC3`?
TLR9-MyD88 inh: 1; Exocytosis inh: 0; PRMT1 inh: 8; ABHD5 PLIN5 PPI: 1; TLR4 MyD88 comp: 6; NOD2 RIPK2 PPI: 7

Results for Cc1ccc(/C=C2/Sc3ccccc3N(CC(=O)NCC3CCCO3)C2=O)cc1 (configuration not stated) ?
TLR9-MyD88 inh: 3; Exocytosis inh: 0; ABHD5 PLIN5 PPI: 0; NOD2 RIPK2 PPI: -1

What do the screens show for `CCOC(=O)C1=C(C)NC2=C(C(=O)C(C(=O)OCC)C(c3ccccc3OC)C2)C1c1ccccn1` (configuration not stated)?
TLR9-MyD88 inh: 12; Exocytosis inh: -4; PRMT1 inh: -3; ABHD5 PLIN5 PPI: 8; TLR4 MyD88 comp: 10; NOD2 RIPK2 PPI: -5

Results for CCOC(=O)C1=CCN(S(C)(=O)=O)C1c1ccc(Cl)cc1 (configuration not stated) ?
PRMT1 inh: -4

Results for CCC/C=C1/CCCOC(C(=O)NCc2ccc(C)o2)(C(F)(F)F)C1 (configuration not stated) ?
TLR9-MyD88 inh: 1; Exocytosis inh: 2; PRMT1 inh: 45*; ABHD5 PLIN5 PPI: 19; NOD2 RIPK2 PPI: -5

What do the screens show for `C=CCSC1=N/C(=C\C=C\c2ccco2)C(=O)S1`?
TLR9-MyD88 inh: 0; Exocytosis inh: -8; PRMT1 inh: 44*; ABHD5 PLIN5 PPI: 7; TLR4 MyD88 comp: 3; NOD2 RIPK2 PPI: -4

Results for CCN(CC)c1ccc(/C=N/NC(=O)c2cccc(S(=O)(=O)Nc3ccccc3OC)c2)c(O)c1 ?
TLR9-MyD88 inh: 21*; Exocytosis inh: 2; PRMT1 inh: -2; ABHD5 PLIN5 PPI: 5; TLR4 MyD88 comp: 7; NOD2 RIPK2 PPI: 21*

How did COC(=O)c1cc(-c2ccc(C)cc2)n[nH]1 do in these assays?
TLR9-MyD88 inh: -1; Exocytosis inh: 0; PRMT1 inh: -4; ABHD5 PLIN5 PPI: -1; TLR4 MyD88 comp: 10; NOD2 RIPK2 PPI: -8

What do the screens show for `CC(C)c1nnc(NC(=O)CCC(=O)N2CCN(Cc3ccc(F)cc3)CC2)s1`?
TLR9-MyD88 inh: -22; Exocytosis inh: -1; PRMT1 inh: 1; ABHD5 PLIN5 PPI: 7; NOD2 RIPK2 PPI: -9

Results for CCCCCCC12C(=Cc3cc4c(cc31)OCCO4)c1cc(OC)c(OC)cc1C(CC(=O)NCc1ccccc1)N2C(=O)OC (configuration not stated) ?
PRMT1 inh: 1

How did CCOc1ccc(NC(=O)CSc2nc3ccccc3nc2N2CCCC2)cc1 do in these assays?
TLR9-MyD88 inh: -4; Exocytosis inh: -9; PRMT1 inh: -2; ABHD5 PLIN5 PPI: 5; NOD2 RIPK2 PPI: 15

What do the screens show for `CCCCCCCCN1C(=O)[C@@H](CC(=O)NCc2cccc3ccccc23)C[C@@]2(C(=O)OC)C1=C[C@H](C1CCCC1)O[C@@H]2C`?
PRMT1 inh: 1

What do the screens show for `CC(=O)Oc1ccccc1C(=O)Nc1ccccc1`?
TLR9-MyD88 inh: 11; Exocytosis inh: -9; PRMT1 inh: 0; ABHD5 PLIN5 PPI: -6; NOD2 RIPK2 PPI: 1

How did O=C(/C=C/c1ccccc1)c1ccccn1 do in these assays?
TLR9-MyD88 inh: 1; Exocytosis inh: -2; PRMT1 inh: 12; ABHD5 PLIN5 PPI: 23*; TLR4 MyD88 comp: 3; NOD2 RIPK2 PPI: 6

Results for COc1ccccc1NS(=O)(=O)c1cc(NC(=O)c2cccs2)ccc1N1CCCC1 ?
TLR9-MyD88 inh: -2; Exocytosis inh: 1; PRMT1 inh: 23*; ABHD5 PLIN5 PPI: -6; TLR4 MyD88 comp: 1; NOD2 RIPK2 PPI: -4

Results for CCOC(=O)N(C)[C@H]1C[C@H]2c3[nH]c4c(-c5ccccc5)cccc4c3CCN2C(=O)[C@H]1[C@H](C)O ?
PRMT1 inh: -4

What do the screens show for `COc1ccc(CN(C)C(=O)[C@@H](Cc2ccccc2)NC(=O)[C@H]2O[C@@H](n3ccc(N)nc3=O)[C@H](O)[C@@H]2O)cc1OC`?
PRMT1 inh: -2

Results for Nc1nc(SCc2ccccc2)ns1 ?
TLR9-MyD88 inh: -17; Exocytosis inh: -2; PRMT1 inh: 23*; ABHD5 PLIN5 PPI: -14; TLR4 MyD88 comp: 0; NOD2 RIPK2 PPI: 0

How did Cc1ccc(-n2ccnc(SCC(=O)NC3CCCC3)c2=O)cc1Cl do in these assays?
TLR9-MyD88 inh: -10; Exocytosis inh: -9; PRMT1 inh: 15; ABHD5 PLIN5 PPI: -28; NOD2 RIPK2 PPI: -5
